PubChem BioAssay (NCATS)
Inconclusive results are not listed. Calls of active or inactive are those of the source. Calls come from the whole dose curve; as a rule, active = well fitted inhibition curve with a large enough effect; inconclusive = small, poorly fitted or top-dose-only effect; inactive = flat fitted curve, though single readings scatter. Where a SMILES comes first, the peptide text is derived from it.

Legend:
[1] = test system: CRL-7250; assay: Cytotoxic Profiling of Annotated Libraries Using Quantitative High-Throughput Screening (AID 1296008); conditions: Five cell lines viability, CellTiter-Glo ATP luminescence, 48-72 h; max response: active compounds read low; for max response: % is set by controls: 0 for no effect and ±100 for the full control effect
In short: (§1)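 Cytotoxicity was measured as CellTiter-Glo ATP luminescence, read after 10 min at room temperature. Compound treatment of the cells lasted 48 or 72 hr at 37 degrees Celsius in a qHTS format.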

[2] = test system: HEK293; assay: as above; conditions: Five cell lines viability, CellTiter-Glo ATP luminescence, 48-72 h; max response: active compounds read low
In short: as §1

[3] = test system: HaCat; assay: as above; conditions: Five cell lines viability, CellTiter-Glo ATP luminescence, 48-72 h; max response: active compounds read low
In short: as §1

[4] = test system: KB-3-1; assay: as above; conditions: Five cell lines viability, CellTiter-Glo ATP luminescence, 48-72 h; max response: active compounds read low
In short: as §1

[5] = test system: NIH3T3; assay: as above; conditions: Five cell lines viability, CellTiter-Glo ATP luminescence, 48-72 h; max response: active compounds read low
In short: as §1

[6] = test system: PC49; assay: qHTS profiling for inhibitors of Plasmodium falciparum proliferation (AID 504749); conditions: P. falciparum in erythrocytes, SYBR Green DNA, 72 h; series mostly up to 28.7 µM
In short: (§2)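 Infected RBCs, 0.3% parasitemia/2.5% Hct final; cpd 72 h, 37 C, 5% CO2; lysis buffer with saponin/triton/SYBR Green I, o/n RT dark; FI 485/535; norm. to artemisinin (0.29 uM) and DMSO.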

[7] = test system: SC27B; assay: as above; conditions: P. falciparum in erythrocytes, SYBR Green DNA, 72 h; series mostly up to 28.7 µM
In short: as §2

[8] = test system: TAB109; assay: as above; conditions: P. falciparum in erythrocytes, SYBR Green DNA, 72 h; series mostly up to 28.7 µM
In short: as §2

[9] = test system: TAB113; assay: as above; conditions: P. falciparum in erythrocytes, SYBR Green DNA, 72 h; series mostly up to 28.7 µM
In short: as §2

[10] = test system: TAB165; assay: as above; conditions: P. falciparum in erythrocytes, SYBR Green DNA, 72 h; series mostly up to 28.7 µM
In short: as §2
Note: nearly all actives have a fitted effect of over 60% in size.
Potency is the fitted concentration of half-maximal effect.

Cc1ccccc1N1CCN(CCc2nnc3n2CCCC3)CC1
inactive: max response [1] -7.88% | outcome [2] | max response [3] -11.8% | max response [4] -5.62% | max response [5] 4.77%

O=C(Oc1ccccc1)c1ccccc1O
inactive: outcome [1] | outcome [2] | outcome [3] | max response [4] -0.601% | max response [5] 3.3%

CC(=O)N[C@@H](CCC(N)=O)C(=O)O
inactive: max response [1] -5.46% | outcome [2] | outcome [3] | max response [4] -6.88% | max response [5] -1.83%

CC(=O)N1CCN(c2ccc(O)cc2)CC1
inactive: max response [1] -1.56% | max response [2] -2.95% | outcome [3] | outcome [5]

OCCCc1ccccc1
inactive: max response [1] -10.6% | max response [2] -4.71% | max response [3] -3% | outcome [5]

Oc1ccccc1
inactive: max response [1] -1.94% | max response [2] -1.05% | outcome [3] | max response [4] -6.38% | max response [5] 3.74%

O=C1CC2(CCCC2)CC(=O)N1CCNCC1COc2ccccc2O1 (stereo unspecified)
inactive: max response [1] -5.57% | outcome [2] | max response [3] -0.105% | max response [5] -7.46%

NC(=O)COCCN1CCN(C(c2ccccc2)c2ccc(Cl)cc2)CC1 (stereo unspecified)
inactive: max response [1] 0.918% | max response [2] 1.14% | max response [3] -16.4% | max response [4] -17.1% | outcome [5]

CC(C)(C)c1cc(C=O)cc(C(C)(C)C)c1O
inactive: max response [1] 4.77% | max response [2] 3.28% | outcome [3] | max response [5] 1.57%

CCCCCCCCCCCCCC[N+](C)(C)C
inactive: Potency [6]
active: Potency [7] 6.31 µM | Potency [8] 4.47 µM | Potency [9] 5.01 µM | Potency [10] 5.62 µM | Potency [1] 7.5 µM | Potency [2] 2.66 µM | Potency [3] 5.96 µM | Potency [4] 16.4 µM | Potency [5] 23.7 µM

C/C(=C1\CCOC(=O)S1)N(C=O)Cc1cnc(C)nc1N
inactive: max response [1] -21.8% | max response [2] -12.5% | max response [3] 0.182% | max response [5] 0.237%

CCN1CCN(C(=O)N[C@@H](C(=O)N[C@@H]2C(=O)N3[C@@H]2SC(C)(C)[C@H]3C(=O)O)c2ccccc2)C(=O)C1=O
inactive: outcome [1] | max response [2] -1.44% | outcome [3] | max response [4] -9.16% | max response [5] 2.03%

CNC[C@H](O)[C@@H](O)[C@H](O)[C@H](O)CO
inactive: max response [1] -2.73% | max response [2] -0.47% | max response [3] -3.04% | max response [5] 1.64%

O=C(O)C1CCC1
inactive: outcome [1] | max response [2] -2.16% | max response [3] 1.71% | max response [5] -4.19%

CC(=O)OC[C@H]1O[C@@H](OC(C)=O)[C@H](OC(C)=O)[C@@H]1OC(C)=O
inactive: max response [1] -4.36% | max response [2] 1.73% | max response [3] 2.57% | outcome [5]

C[C@@]12CCC[C@H]1[C@@H]1CC[C@H]3C[C@@H](O)CC[C@]3(C)[C@H]1CC2
inactive: max response [1] 2.58% | outcome [2] | max response [3] 2.53% | max response [4] -1.74% | max response [5] 0.76%

CCc1cc(S(=O)(=O)O)c2cc(C(C)C)cccc1-2
inactive: max response [1] 4.56% | max response [2] -0.992% | max response [3] 0.42% | max response [4] 7.96% | max response [5] 1.41%

CCCCCC[C@@H](CCC)C(=O)O
inactive: max response [1] -4.37% | outcome [2] | outcome [3] | max response [4] -12.3% | outcome [5]

CC(C)N(CCC(=O)c1ccc2ccccc2c1)Cc1ccccc1
inactive: max response [1] -24.3% | max response [2] -116% | outcome [3] inactive; activator
active: Potency [5] 10.3 µM

CC(NC(CCc1ccccc1)C(=O)O)C(=O)N1C(=O)N(C)CC1C(=O)O (stereo unspecified)
inactive: max response [1] 1.99% | outcome [2] | outcome [3] | max response [5] -5.8%

COc1ccc2c(c1)c(CC(=O)OC/C=C(\C)CC/C=C(\C)CCC=C(C)C)c(C)n2C(=O)c1ccc(Cl)cc1
inactive: outcome [1] | max response [2] -3.27% | outcome [3] | max response [5] 4.12%

Cc1cc(O)c(C)c(C)c1O
inactive: outcome [1] | outcome [2] | outcome [3] | outcome [5]

Cc1c(N)cccc1C(F)(F)F
inactive: outcome [1] | outcome [2] | outcome [3] | max response [5] -0.97%

CO[C@@]1(NC(=O)CSC[C@@H](N)C(=O)O)C(=O)N2C(C(=O)O)=C(CSc3nnnn3C)CS[C@@H]21
inactive: max response [1] 1.25% | outcome [2] | outcome [3] | max response [4] -3.72% | max response [5] -3.38%

CC(=O)N[C@@H](CO)C(=O)N[C@@H](CC(=O)O)C(=O)N[C@@H](CCCCN)C(=O)N1CCC[C@H]1C(=O)O (Ac-SDKP-OH)
inactive: max response [1] 3.47% | max response [2] 0.0413% | max response [3] -26.1% | max response [5] -0.894%

O=C(O)c1ccccc1Nc1cc(Cl)ccc1C(=O)O
inactive: max response [1] 2.83% | max response [2] -2.68% | outcome [3] | max response [4] -6.82% | max response [5] -15.4%
